Where “and” joins values, the source holds several entries; their conditions need not be identical. Equal values may be shown once. The source holds several records for some structures; these can differ, active in one and inactive in another. Calls of active or inactive are those of the source. How the source made its calls: active means hit-call score of the fitted dose curve at least 0.9, where 1 is the maximum; inactive means score below 0.9.
These molecules were tested on Monocyte Chemoattractant Protein-1 (MCP1), CCL2 (gene 6347) (assay: BSK_BF4T_MCP1: BioMAP Diversity Plus: BF4T Assay for Monocyte Chemoattractant Protein-1 (MCP1) Biomarker Activity (AID 2284259)). Settings: primary human bronchial epithelial cells with fibroblasts.
Experimental: BSK_BF4T is a cell-based, multiplexed-readout assay that uses bronchial epithelial cells and dermal fibroblasts, a human vascular primary cell, with measurements taken at 24 hours after chemical dosing in a microplate: 96-well plate.BSK_BF4T_MCP1 is an assay component measured in the BSK_BF4T assay. It measures MCP-1 antibody related to regulation of gene expression using ELISA technology.Data from the assay component BSK_BF4T_MCP1 was analyzed at the endpoint, BSK_BF4T_MCP1, in the positive analysis fitting direction relative to DMSO as the negative control and baseline of activity. Using a type of binding reporter, gain or loss-of-signal activity can be used to understand protein changes. To generalize the intended target to other relatable targets, this assay endpoint is annotated to the 'cytokine' intended target family, where the subfamily is 'chemotactic factor'.
The levels of cell surface (or secreted, indicated by the prefix "s") biomarker endpoints were measured by ELISA. Overt cytotoxicity to cells in confluent adherent cultures (all systems other than the BT system) was assessed by measuring total protein levels using sulforhodamine B (SRB) staining in parallel cultures at the time of biomarker measurements, indicated as SRB endpoints. For proliferation assays for adherent cell types, individual cell types are cultured at sub-confluence and relative cell numbers quantified by SRB staining at time points optimized for each system (48 h: 3C and CASM3C systems; 72 h: BT and HDF3CGF systems; 96 h: SAg system). SRB was performed by staining cells with 0.1% SRB after fixation with 10% TCA and reading wells at 560 nm.Viability and proliferation of PBMC (T cells) was quantified by Alamar Blue reduction for the SAg and BT systems. For PBMC viability (referred to as PBMC Cytotoxicity within the assay endpoint names), cells were plated (75,000/well in a 96-well plate) and then chemical samples added for 1 h before addition of activators, SEB and TSST-1 (20 ng/mL final concentration each). Cells were incubated for 90 h. Then, Alamar Blue (20 uL/well) (Invitrogen, Cat DAL1100) was added for 6 h, and the plates were read with a fluorescence microplate reader at 546/580 nm (excitation/emission). For PBMC proliferation, cells were plated and activated as above but incubated for only 16 h prior to addition of Alamar Blue. Plates were read after 6 h.
`OCC(F)(F)C(F)(F)C(F)(F)C(F)(F)C(F)(F)C(F)(F)C(F)(F)C(F)(F)C(F)(F)C(F)(F)C(F)(F)F` was tested, and the outcome was “inactive”. In the case of `O=S(=O)(O)C(F)(F)C(F)(F)C(F)(F)C(F)(F)C(F)(F)C(F)(F)C(F)(F)C(F)(F)C(F)(F)C(F)(F)F`, the outcome is reported as “inactive”. For `O=P(O)(O)CCC(F)(F)C(F)(F)C(F)(F)C(F)(F)C(F)(F)C(F)(F)F`, the outcome was “inactive”. In the case of `O=C(O)C(F)(F)OC(F)(F)C(F)(F)OC(F)(F)C(F)(F)OC(F)(F)C(F)(F)C(F)(F)C(F)(F)F`, the AC50 is reported as 7.5 µM (active) and the outcome is reported as “inactive”. With `O=C(O)CCC(F)(F)C(F)(F)C(F)(F)C(F)(F)C(F)(F)C(F)(F)F` the outcome was “inactive”. With `CN(CCO)S(=O)(=O)C(F)(F)C(F)(F)C(F)(F)C(F)(F)C(F)(F)C(F)(F)C(F)(F)C(F)(F)F` the outcome was “inactive”. In the case of `O=C(CC(=O)C(F)(F)C(F)(F)C(F)(F)F)c1cccs1`, the AC50 is reported as 22.9 µM (active) and 10.9 µM (active). For `CN(Cc1cnc2nc(N)nc(N)c2n1)c1ccc(C(=O)N[C@@H](CCC(=O)O)C(=O)O)cc1`, the outcome was “inactive”. With `C=CC(=O)OCCC(F)(F)C(F)(F)C(F)(F)C(F)(F)C(F)(F)C(F)(F)C(F)(F)C(F)(F)F` the outcome was “inactive”. For `O=P(O)(O)CCC(F)(F)C(F)(F)C(F)(F)C(F)(F)C(F)(F)C(F)(F)C(F)(F)C(F)(F)F`, the outcome was “inactive”. For `O=C(O)CCC(F)(F)C(F)(F)C(F)(F)C(F)(F)C(F)(F)F`, the outcome was “inactive”.
